In PubChem BioAssay AID1159580 (chemical genetic matrix, 2015):
In all, about 5,500 compounds went through this assay and about 2,000 (36%) were called active. Inconclusive results (about 18%) are left out. Cut-off read from the data, not from the text of the source: active = normalized growth mostly below about 0.91 (no sharp cut-off); inconclusive = no clear call, values can overlap the other calls; inactive = mostly above about 0.92. This is one part of the list.

Assay: chemical genetic growth profiling, strain panel (AID 1159580);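 note: tested at 20 µM; growth read once vehicle control cultures reached saturation at 30 °C; 1 = growth at the plate median or of vehicle wells; lower values mean less growth of the strain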
Conditions: S. cerevisiae deletion strains, growth OD

Measured: normalized growth

CC(=O)Oc1c(C)cccc1C(=O)O
inactive: locus YAL013W, strain DEP1, active compounds read low 1.01 | locus YAL021C, strain ccr4, active compounds read low 0.989 | locus YAL026C, strain drs2, active compounds read low 1.01 | locus YAL030W, strain snc1, active compounds read low 0.992 | locus YBL061C, strain skt5, active compounds read low 1.01 | locus YBR009C, strain hhf1, active compounds read low 1.01 | locus YBR021W, strain FUR4, active compounds read low 0.989 | locus YBR023C, strain chs3, active compounds read low 1 | locus YBR171W, strain sec66, active compounds read low 1.02 | locus YBR229C, strain ROT2, active compounds read low 0.988 | locus YBR231C, strain swc5, active compounds read low 1.02 | locus YBR279W, strain paf1, active compounds read low 1.01 | locus YCL011C, strain gbp2, active compounds read low 1.01 | locus YCL016C, strain dcc1, active compounds read low 0.998 | locus YCL029C, strain bik1, active compounds read low 1.01 | locus YCL061C, strain MRC1, active compounds read low 1.01 | locus YCL069W, strain vba3, active compounds read low 1.01 | locus YCR088W, strain abp1, active compounds read low 1.02 | locus YDL005C, strain med2, active compounds read low 1.02 | locus YDL035C, strain GPR1, active compounds read low 1.01 | locus YDL040C, strain nat1, active compounds read low 1 | locus YDL074C, strain BRE1, active compounds read low 1 | locus YDL101C, strain DUN1, active compounds read low 1.01 | locus YDL134C, strain PPH21, active compounds read low 1.01 | locus YDL185W, strain tfp1, active compounds read low 0.999 | locus YDL192W, strain arf1, active compounds read low 1.02 | locus YDR001C, strain nth1, active compounds read low 1.01 | locus YDR069C, strain doa4, active compounds read low 1.01 | locus YDR101C, strain arx1, active compounds read low 1.02 | locus YDR137W, strain rgp1, active compounds read low 0.985 | locus YDR150W, strain NUM1, active compounds read low 1.01 | locus YDR159W, strain sac3, active compounds read low 0.981 | locus YDR162C, strain NBP2, active compounds read low 1 | locus YDR195W, strain ref2 0.994 | locus YDR297W, strain sur2, active compounds read low 0.987 | locus YDR318W, strain mcm21, active compounds read low 1.02 | locus YDR334W, strain swr1, active compounds read low 1.01 | locus YDR335W, strain msn5, active compounds read low 0.989 | locus YDR388W, active compounds read low 1.01 | locus YDR392W, strain spt3, active compounds read low 0.957 | locus YDR502C, strain sam2, active compounds read low 1.02 | locus YEL003W, strain gim4, active compounds read low 1.03 | locus YEL037C, strain rad23, active compounds read low 1.02 | locus YEL061C, strain CIN8 (second series), active compounds read low 1.01 | locus YEL061C, strain CIN8, active compounds read low 0.995 | locus YER015W, strain faa2, active compounds read low 1.01 | locus YER016W, strain bim1, active compounds read low 0.984 | locus YER110C, active compounds read low 1.02 | locus YER111C, strain swi4, active compounds read low 1.02 | locus YER155C, strain BEM2 (second series), active compounds read low 1.01 | locus YER155C, strain BEM2, active compounds read low 1.01 | locus YER167W, strain BCK2, active compounds read low 1.01 | locus YFR010W, strain ubp6, active compounds read low 1.02 | locus YGL078C, strain dbp3, active compounds read low 1.01 | locus YGL086W, strain mad1, active compounds read low 1.01 | locus YGL167C, strain pmr1, active compounds read low 1.01 | locus YGL173C, strain kem1, active compounds read low 1.02 | locus YGL227W, strain vid30, active compounds read low 1.01 | locus YGL240W, strain doc1, active compounds read low 0.971 | locus YGL248W, strain PDE1, active compounds read low 1.01 | locus YGL253W, strain hxk2, active compounds read low 1.01 | locus YGR078C, strain PAC10, active compounds read low 1 | locus YGR135W, strain pre9, active compounds read low 1 | locus YGR229C, strain SMI1, active compounds read low 1.02 | locus YGR252W, strain gcn5, active compounds read low 1 | locus YHR013C, strain ard1, active compounds read low 1.01 | locus YHR027C, strain rpn1, active compounds read low 0.991 | locus YHR030C, strain SLT2, active compounds read low 1.01 | locus YHR079C, strain IRE1 (second series), active compounds read low 1 | locus YHR094C, strain hxt1, active compounds read low 1.01 | locus YHR129C, strain ARP1, active compounds read low 1.01 | locus YHR142W, strain chs7, active compounds read low 1.02 | locus YHR200W, strain rpn10, active compounds read low 1.02 | locus YIL066C, strain RNR3, active compounds read low 1.01 | locus YIL073C, strain SPO22, active compounds read low 1.05 | locus YIL125W, strain kgd1, active compounds read low 1.01 | locus YIR030C, strain dcg1, active compounds read low 1.01 | locus YJL092W, strain hpr5, active compounds read low 1.01 | locus YJL095W, strain BCK1 (second series), active compounds read low 0.977 | locus YJL095W, strain BCK1, active compounds read low 1.01 | locus YJL115W, strain asf1, active compounds read low 1.02 | locus YJL129C, strain trk1, active compounds read low 1.04 | locus YJL134W, strain LCB3, active compounds read low 1.01 | locus YJL154C, strain vps35, active compounds read low 1 | locus YJL164C, strain tpk1, active compounds read low 0.997 | locus YJL166W, strain qcr8, active compounds read low 1 | locus YJL168C, strain set2, active compounds read low 1.01 | locus YJL187C, strain SWE1 (second series), active compounds read low 1.01 | locus YJL187C, strain SWE1, active compounds read low 0.983
